Bioassay records: PubChem, several laboratories
This is a sample that favours compounds with a hit; in the whole collection about 32% have one here.
CYP2C19 act: increases human CYP2C19 enzyme activity; P33261; recombinant CYP2C19, luciferin-H EGE luminescence; hits give high values; 0 = fully inhibited enzyme, 1 = untreated enzyme; activation factor at 5 µM; 96,000 tested, under 10 active; AID 1025;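 active means activation factor of at least 2 at 5 µM in the primary screen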
PostGolgi yeast: growth inhibition of a yeast mutant, post-Golgi transport screen; post-Golgi transport phenotypic cell assay; inhibition, % at 10 µM; hit rate 0.9% among 98,000; AID 739;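 further: yeast cells grown in 1536-well plates; yeast grown about 18 h at 30C before absorbance read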
CYP2C9 inhib: inhibitors of human CYP2C9; inhibition, % at 5 µM; AID 777; hit rate 20% among 96,000; CYP2C9 Supersomes, luciferin-H conversion, luminescence; P11712;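 active means blocking of liver enzyme CYP2C9 beyond about 50% at 5 µM, limit read from the data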
Target sequence (P11712 whole entry, looked up): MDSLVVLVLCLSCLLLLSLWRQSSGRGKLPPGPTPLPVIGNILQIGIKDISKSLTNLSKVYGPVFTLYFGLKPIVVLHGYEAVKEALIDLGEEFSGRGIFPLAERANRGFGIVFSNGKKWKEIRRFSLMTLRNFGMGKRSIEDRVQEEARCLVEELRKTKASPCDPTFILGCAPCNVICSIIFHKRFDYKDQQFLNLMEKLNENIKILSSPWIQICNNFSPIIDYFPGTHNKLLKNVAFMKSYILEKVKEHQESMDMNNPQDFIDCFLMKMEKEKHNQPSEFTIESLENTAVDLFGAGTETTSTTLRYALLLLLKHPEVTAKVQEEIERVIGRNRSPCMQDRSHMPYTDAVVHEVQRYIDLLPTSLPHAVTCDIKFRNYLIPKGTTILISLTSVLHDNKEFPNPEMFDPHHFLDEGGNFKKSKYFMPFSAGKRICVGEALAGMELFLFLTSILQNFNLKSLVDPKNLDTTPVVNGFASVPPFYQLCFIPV
CYP2C9 activ: activators of human CYP2C9 | P11712 | recombinant CYP2C9, luciferin-H conversion, luminescence; hits give high values; factor 1 = untreated enzyme, 0 = blocked | activation factor at 5 µM | hit rate 1.4% among 96,000;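 active means activation factor of 2 or more for CYP2C9 at a 5 µM dose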
CYP2C19 inhib: inhibitors of human CYP2C19 | P33261 | CYP2C19 Supersomes, luciferin-H EGE luminescence, 30 min | inhibition, % at 5 µM | hit rate 21% among 96,000;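 active means CYP2C19 inhibition above a set limit at 5 µM in the primary screen, cut at about 50% in these data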
PostGolgi ctrl: yeast control strain growth, post-Golgi counter-screen; efflux-deficient yeast background strain, growth absorbance A615, 16 h; inhibition, % at 10 µM; hit rate 5% among 98,000; AID 738
Large screens that a line does not name were inactive. Unless noted, no stated cut-off is given here; in the data, active means inhibition above about 30%; inactive means the rest.

CC1CN(C(=O)Nc2ccc3snnc3c2)c2ccccc21 (centres undefined)	CYP2C9 inhib 81.3, CYP2C19 inhib 70.6, PostGolgi ctrl 30.1
O=C(Nc1ccccc1C(=O)NCCc1ccccc1)c1ccco1	CYP2C9 inhib 71, CYP2C19 inhib 54
O=C(NCCO)c1cc2ccccc2c(=O)s1	none
CC(C)(Oc1ccc(Cl)cc1)C(=O)NCCCn1ccnc1	CYP2C9 inhib 87, CYP2C19 inhib 100
Cc1cc(C)c2c3c(sc2n1)C(=O)N(Cc1ccccc1)CC(=O)N3	none
CCNC(=O)CN(C1CCCCC1)S(=O)(=O)c1ccc(F)cc1	none
O=C(Cn1nnc2ccccc2c1=O)Nc1ccc2c(c1)CCC2	none
CCCC(C)C(=O)Nc1ccc(C(N)=O)cc1 (centres undefined)	none
CCOc1ccc(NC(=O)CC2C(=O)N(c3ccccc3)C(=S)N2Cc2ccccn2)cc1 (centres undefined)	none
COC(=O)c1c(NC(=O)C2CCC2)sc(C(=O)N(C)C)c1C	none
O=C(c1ccncc1)N1CCN(C(=O)c2cccs2)CC1	CYP2C19 inhib 72
CSc1nnc(Nc2ccccc2C)s1	CYP2C19 inhib 68
Cc1ccc(C2CC(c3ccccc3)n3ncnc3N2)cc1 (centres undefined)	CYP2C9 inhib 64.8, CYP2C19 inhib 98.5
CC(C)C(c1nnnn1C1CCCC1)N1CCc2ccccc21 (centres undefined)	CYP2C9 inhib 56.7
CS(=O)(=O)Nc1ccccc1C(=O)c1ccccc1	CYP2C19 inhib 61
Cc1cc(C(=O)NNC(=S)NC(=O)/C=C/c2ccccc2Cl)n[nH]1	none
COc1ccc(CNC(=O)c2csc(Cc3ccc(OC)cc3)n2)cc1	CYP2C9 inhib 67
CC(C)CC1CC(=O)OC1(C)C(=O)CSc1nc2ccccc2s1 (centres undefined)	none
O=Nc1c2nc3ccccc3n(O)c-2c2ccccc12	none
CN(CC(=O)NCCc1ccccc1)S(=O)(=O)c1cccs1	CYP2C19 inhib 58
C=CCSc1nnc(-c2cc3c(C(F)(F)F)nn(C)c3s2)n1C	none
COc1ccccc1N1CCN(C(=O)CSc2nc3ccccc3c(=O)n2CC2CCCO2)CC1 (centres undefined)	CYP2C9 inhib 65.9
Cc1cc(C(=O)CSc2nnc(N)s2)c(C)n1CCc1ccc(F)cc1	CYP2C9 inhib 88, CYP2C19 inhib 96
COc1ccc(C2=NN(CN3C(=O)C(=O)c4ccccc43)C(c3ccc(Br)cc3)C2)cc1 (centres undefined)	PostGolgi ctrl 31.9
O=C(NCc1ccco1)c1ccc(Cn2c(=O)c3ccccc3n(Cc3ccc(Cl)cc3)c2=O)cc1	CYP2C9 inhib 86, CYP2C19 inhib 76
CCN(Cc1ccccc1)Cc1cc(OC)cc(OC)c1	CYP2C19 inhib 95
COC(=O)COc1ccc(S(=O)(=O)N2CCOCC2)cc1C	none
CNc1nc(SCc2ccccc2Cl)nc2c1CCCC2	CYP2C9 inhib 90.1, CYP2C19 inhib 97.5, PostGolgi ctrl 44.9
Cc1ccccc1C(=O)NCCSc1ccccc1	none
Cc1ccc(C2(C(F)(F)F)N=C3Sc4cc(C)ccc4N3C(=O)N2)cc1 (centres undefined)	none
CC(C)COC(=O)C(C#N)c1nc2ccccc2nc1N1CCN(Cc2ccccc2)CC1 (centres undefined)	none
CNC(=O)c1sccc1SCc1ccc(Cl)cc1Cl	CYP2C19 inhib 75
CN(c1cccc(NC(=O)CN(c2ccc(C34CC5CC(CC(C5)C3)C4)cc2)S(C)(=O)=O)c1)S(C)(=O)=O	CYP2C9 inhib 54
Cc1nc(SCC(=O)Nc2ccccc2)c2oc3ccccc3c2n1	CYP2C9 inhib 80, CYP2C19 inhib 51
Cc1cccc(NC(=O)CSc2nnc(C)n2Cc2ccccc2)c1	CYP2C19 inhib 59.0
Cc1cccc(OCc2nnc(SCC(=O)Nc3ccc(C)c(Cl)c3)o2)c1	none
O=C(NCC1CCCO1)C1CC(=O)N(c2ccc(F)c(Cl)c2)C1 (centres undefined)	none
CC1=C([N+](=O)[O-])C(c2cccc(Br)c2)C2=C(N1)c1ccccc1C2=O (centres undefined)	CYP2C9 inhib 98, CYP2C19 inhib 88
COc1ccc2oc(C)c(C(=O)Cn3ccnc3)c2c1	CYP2C9 inhib 73, CYP2C19 inhib 90
COc1ccc(-c2nsc(SCC(=O)Nc3cc(C)on3)n2)cc1	CYP2C9 inhib 54
c1ccc(N2CC[N+]3(CCCC3)CC2)nc1	none
CSc1ncccc1C(=O)OCc1ccccc1F	PostGolgi ctrl 35.9
c1ccc(OCCSc2nnnn2-c2ccccc2)cc1	none
Cc1nn(CCCC(=O)Nc2sc3c(c2C#N)CCC3)c(C)c1[N+](=O)[O-]	none
CN(C(=O)c1cccc(C#N)c1)c1nnc(-c2ccncc2)s1	CYP2C9 inhib 70.3, CYP2C19 inhib 93.3
CCOC(=O)c1c(C#N)cnn1-c1ccc(C)cc1	none
CCOC(=O)Nc1cc(C(=O)OC)cc(C(=O)OC)c1	none
O=C(COC(=O)c1c2ccccc2cc2ccccc12)Nc1ncc(C(F)(F)F)cc1Cl	none
O=C(O)c1ccc(Cl)c2c1C1C=CCC1C(c1ccccn1)N2 (centres undefined)	none
COc1ccccc1N1CCN(C(=O)Cc2cccs2)CC1	PostGolgi ctrl 38.3
CC(C)c1ccc(CN(C(=O)C2COc3ccccc3O2)C2CCS(=O)(=O)C2)cc1 (centres undefined)	PostGolgi ctrl 63
N#Cc1ccc(OCC(=O)NCCc2ccc(S(N)(=O)=O)cc2)cc1	none
COc1cc(/C=C2/C(=N)N3C=CSC3=NC2=O)ccc1OCCCOc1cc(C)ccc1C	none
CN(CC(=O)O)S(=O)(=O)c1cccs1	none
Cc1cc(NC(=O)c2cc(-c3cccs3)nc3ccccc23)no1	none
O=C(Nn1cnnc1)c1ccncc1	none
O=C(COC(=O)c1ccc2ccccc2c1)Nc1ncc(C(F)(F)F)cc1Cl	none
O=C1CC(c2ccccc2)CC(O)=C1C=NCCN1CCNCC1 (centres undefined)	none
COc1ccc(C2c3cc(OC)c(OC)cc3CCN2C2CC(=O)N(c3ccccc3)C2=O)cc1OC (centres undefined)	none
CCOCCCNC(=O)CN1C(=O)CSc2cc(S(=O)(=O)N3CCCCCC3)ccc21	none
O=C(c1ccco1)N1CCN(C(=O)C(Cc2ccccc2)NS(=O)(=O)c2cccs2)CC1 (centres undefined)	none
CCN(CC)S(=O)(=O)c1cc(C(=O)N2CCc3ccccc32)ccc1Cl	none
C=CCNC(=O)CSc1nc2cc(C(=O)OCC)ccc2n1CC	CYP2C9 inhib 75, CYP2C19 inhib 96
CCOC(=O)c1[nH]c2ccc(OC)cc2c1NS(=O)(=O)c1ccc(OC)cc1OC	CYP2C9 inhib 67, CYP2C19 inhib 57
CN(C)c1ccc(NC(=O)CN2CCN(S(=O)(=O)c3cc(Cl)ccc3Cl)CC2)cc1	none
CCCC(O)(c1ccc(Cl)cc1)C(CN1CCOCC1)c1ccccc1 (centres undefined)	PostGolgi ctrl 50
